Data reported in paper PMC4336329 (PLoS ONE, 2015).
The whole screen tested about 310,000 compounds, of which about 14,000 (4.5%) showed an effect of 50% or more. The effect is printed as a negative number. What follows is part of a selection rich in strong results, with near analogues and random picks from the rest.

molecular target: human ether-à-go-go-related gene (hERG) potassium channel (human, UniProt Q12809); assay: primary screen, population patch clamp on CHO cells stably expressing hERG; higher = less effect of the substance
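Note: peak tail current of the secondary pulse compared with the same well before compound.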

human ether-à-go-go-related gene (hERG) potassium channel, sequence (Q12809 whole entry, looked up): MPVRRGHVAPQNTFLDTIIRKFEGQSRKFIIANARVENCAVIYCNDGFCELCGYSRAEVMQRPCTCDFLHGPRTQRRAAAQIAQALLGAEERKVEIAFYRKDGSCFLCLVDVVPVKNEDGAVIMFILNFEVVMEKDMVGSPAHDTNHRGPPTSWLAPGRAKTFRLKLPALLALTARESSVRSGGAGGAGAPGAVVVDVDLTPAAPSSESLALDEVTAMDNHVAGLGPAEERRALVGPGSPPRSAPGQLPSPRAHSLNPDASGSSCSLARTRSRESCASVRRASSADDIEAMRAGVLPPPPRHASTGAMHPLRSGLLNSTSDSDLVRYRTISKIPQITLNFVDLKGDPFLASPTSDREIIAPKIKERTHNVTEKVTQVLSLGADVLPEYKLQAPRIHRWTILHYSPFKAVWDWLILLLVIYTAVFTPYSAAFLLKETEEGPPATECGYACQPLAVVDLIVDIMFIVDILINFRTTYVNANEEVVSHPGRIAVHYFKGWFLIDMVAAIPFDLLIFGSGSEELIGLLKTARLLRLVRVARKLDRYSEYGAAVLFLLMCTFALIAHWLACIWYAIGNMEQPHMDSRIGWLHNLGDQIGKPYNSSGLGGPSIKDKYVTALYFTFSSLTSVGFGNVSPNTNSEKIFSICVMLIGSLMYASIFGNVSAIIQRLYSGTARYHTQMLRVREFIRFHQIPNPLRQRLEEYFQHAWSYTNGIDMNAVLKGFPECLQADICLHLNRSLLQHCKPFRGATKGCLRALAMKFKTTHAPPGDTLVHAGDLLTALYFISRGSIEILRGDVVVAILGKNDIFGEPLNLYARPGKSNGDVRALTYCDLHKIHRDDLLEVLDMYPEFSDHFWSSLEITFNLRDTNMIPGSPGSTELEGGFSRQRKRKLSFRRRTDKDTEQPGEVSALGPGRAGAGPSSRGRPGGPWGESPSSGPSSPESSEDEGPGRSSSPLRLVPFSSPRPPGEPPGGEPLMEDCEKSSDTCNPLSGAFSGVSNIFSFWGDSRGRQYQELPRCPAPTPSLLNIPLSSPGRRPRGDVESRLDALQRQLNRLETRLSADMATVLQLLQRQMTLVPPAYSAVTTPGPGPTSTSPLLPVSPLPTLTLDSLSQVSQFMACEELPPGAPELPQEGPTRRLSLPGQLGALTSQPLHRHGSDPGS

| SMILES | hERG current change (%, negative = inhibition) at 10uM |
| --- | --- |
| O=[N+]([O-])c1ccccc1/C=N/NC1=NS(=O)(=O)c2ccccc21 | -1.94% |
| CSc1nc(SC)c2c3c(oc2n1)COC(C)(C)C3 | 7.86% |
| Cc1ccccc1NC(=O)CSc1nc(N)c(C#N)cc1C#N | 0.675% |
| O=C(CSc1ccc(Cl)cc1)Nc1ccccc1N1CCN(C(=O)c2ccccc2)CC1 | -14.9% |
| CC(C)CC(NC(N)=O)C(=O)NCCc1ccc(Cl)cc1Cl (stereo not shown) | 3.07% |
| O=C(NCCO)c1ccc(Oc2ccc(C(F)(F)F)cc2[N+](=O)[O-])cc1 | -0.131% |
| O=C(c1ccco1)N1CCN(C(=O)c2sccc2-c2ccccc2)CC1 | -8.12% |
| O=C1c2ccccc2C(=O)N1CCCCSc1nnnn1-c1ccccc1 | -51.7% |
| O=[N+]([O-])c1ccccc1Sc1nccn1Cc1ccccc1 | -21.6% |
| O=C(O)CN1C(=O)/C(=C/c2ccccc2Br)Oc2ccccc21 | 4.16% |
| Cc1ccccc1NC(=O)NCCCN1CCN(C2CCCCC2)CC1 | -9.26% |
| CCOC(=O)c1cc(CC)sc1NC(=O)Cc1ccccc1 | 25.9% |
| O=C(CCCn1c(=O)[nH]c2cc(Cl)ccc2c1=O)NCCN1CCN(c2ccccc2)CC1 | -48.4% |
| C/C(=N\NC(=O)CN(c1ccc(Oc2ccccc2)cc1)S(C)(=O)=O)C(C)(C)C | 7.07% |
| CC1(c2nnc(Cc3ccccc3)o2)CC(c2ccc(C#N)cc2)=NO1 (stereo not shown) | -62.3% |
| c1ccc(Cn2c(CNc3nc4ccccc4n3CCN3CCCCC3)nc3ccccc32)cc1 | -68.5% |
| CC(C)CCN1CCN(C/C=C/c2ccco2)CC1CCO (stereo not shown) | -57.1% |
| CCc1cccc(NC(=O)CCSCCC(=O)Nc2cccc(CC)c2)c1 | -9.75% |
| CCOc1ccc(OCCOCCN2CCCC2)cc1.O=C(O)C(=O)O | 0.376% |
| CCOC(=O)C1CCCN(Cc2ccccc2Cl)C1 (stereo not shown) | -3.88% |
| COCc1c(C(=O)N2CCN(Cc3nc4ccccc4s3)CC2)oc2ccccc12 | -72.5% |
| COC(=O)c1cc(NC(=O)c2cccc(F)c2)cc(C(=O)OC)c1 | 5.98% |
| CC(C)[C@H](NC(=O)NCCc1ccc(Cl)cc1)C(=O)O | 5.9% |
| CCN(CC)CCN(C(=O)c1ccc2c(c1)CCCC2)c1nc2c(C)cccc2s1.Cl | -30.2% |

| SMILES | hERG current change (%, negative = inhibition) at 10uM |
| --- | --- |
| COc1ccccc1N1CCN(C(CNS(=O)(=O)c2ccc(C)cc2)c2cccnc2)CC1 (stereo not shown) | -38.9% |
| Cc1ccc(CCNC(=O)C2CCCN(C(=O)N(C)C)C2)cc1 (stereo not shown) | 8.01% |
| N#C/C(=C/c1ccc(Br)s1)C(=O)NCCc1c[nH]c2ccccc12 | 18.8% |
| CC(=O)Nc1ccccc1-c1nc2ccc(C(=O)N3CCN(c4cc(C)ccc4C)CC3)cc2[nH]c1=O | -23.5% |
| CCCCc1c(C)nn(-c2nnc3c4ccccc4n(C)c3n2)c1C | -4.7% |
| CC(C)(C)NC(=O)C(c1cccs1)N(C(=O)c1csnn1)c1cccc(F)c1 (stereo not shown) | -7.68% |
| CCOc1ccc(C(=O)Nc2ccc(N3CCN(C)CC3)cc2)cc1[N+](=O)[O-] | -57.3% |
| Cl.Clc1ccccc1CN1CCN(/N=C/c2ccncc2)CC1 | -24.3% |
| CCOC(=O)C1(Cc2ccc(OC)cc2)CCN(S(C)(=O)=O)CC1 | 25.6% |
| O=c1[nH]c(CN2CCN(CCO)CC2)nc2ccccc12 | 21.5% |
| CC(=O)NC(CC(=O)OCC(=O)c1c(N)n(CC(C)C)c(=O)n(C)c1=O)c1ccccc1 (stereo not shown) | -3.32% |
| Cn1c(Cc2cccs2)nnc1SCC(=O)Nc1ccccc1F | 1.93% |
| Cc1ccc(S(=O)(=O)N/N=C/c2ccc(OCC(=O)Nc3ccccc3Cl)cc2)cc1 | 1.73% |
| O=C(/C=C/c1ccco1)NCC1(c2ccccc2)CCCC1 | -4.49% |
| Cc1ccccc1OCCNc1cc(N2CC(C)NC(C)C2)ccc1[N+](=O)[O-] (stereo not shown) | -12.3% |
| COCC(C)n1c(COc2ccccc2F)nnc1SCC(=O)c1c(N)n(C)c(=O)n(C)c1=O (stereo not shown) | 16.4% |
| CCN1CCN(C(=O)c2ccc(COc3cccc(Cl)c3)o2)CC1 | -23.7% |
| COCC(=O)N1CCCC(C(=O)c2ccc3c4c(cccc24)CC3)C1 (stereo not shown) | -21.2% |
| COc1ccc(C[C@H]2CN3C(=NC[C@H]3C)N2CCNC(=O)c2ccc(C)c(Br)c2)cc1 | -72% |
| O=C(c1ccco1)N1CCN(c2ccc([N+](=O)[O-])cc2Cl)CC1 | -71.4% |
| CC1CCN(C(=O)C2CCCN(S(=O)(=O)c3cccc4nsnc34)C2)CC1 (stereo not shown) | -27.8% |
| O=C(Nc1cccc2[nH]ncc12)c1ccc(F)cc1 | -17.4% |
| Cc1ccc(S(=O)(=O)NCC(=O)OCN2C(=O)c3ccccc3C2=O)cc1 | 5.91% |
| FC(F)(F)Oc1ccc(NC(=S)NCc2ccccc2)cc1 | 4.62% |

| SMILES | hERG current change (%, negative = inhibition) at 10uM |
| --- | --- |
| CCC(=O)Nc1nnc(SCC(=O)N2c3ccccc3CC2C)s1 (stereo not shown) | 5.26% |
| CCOC(=O)C(C)Oc1cccc2c(=O)n(CC(=O)NCc3ccc(F)cc3)ccc12 (stereo not shown) | -4.43% |
| Cc1nnc(SCC(=O)Nc2ccc3c(c2)OCCO3)n1N | 12.4% |
| CC(=O)c1cccc(OCC(=O)N2CCN(c3ccc(C(F)(F)F)cn3)CC2)c1 | -16.3% |
| CCCCCCn1c(CN2CCCC(C)C2)nc2c1c(=O)n(C)c(=O)n2C (stereo not shown) | -58.1% |
| CS(=O)(=O)O.Clc1cccc2c1Sc1ccccc1CC2N1CCNCC1 (stereo not shown) | -72.4% |
| Clc1ccc(-c2nc3ccncc3[nH]2)cc1 | -17.3% |
| Cc1cccc(OC(C)C(=O)Nc2nccs2)c1 (stereo not shown) | 8.8% |
| CCCCn1c(SCC(=O)N2CCC(C)CC2)nc2ccsc2c1=O | -70.7% |
| COc1ccc(CN2C3CCC2CC(NC(=O)c2cccc(F)c2)C3)cc1 (stereo not shown) | -75.2% |
| CCNC(=S)NNC(=O)c1nn(C)c(C)c1Cl | 19% |
| CCCCc1ccc(NC(=O)C(=O)NCCN2CCN(Cc3ccc([N+](=O)[O-])cc3)CC2)cc1 | -66.7% |
| COc1ccc(C(=O)Nc2cc(-c3nn4c(C)nnc4s3)ccc2C)cc1 | -41.8% |
| Cc1cccc(-c2nc(CS(=O)CC(=O)NCC3CCCO3)c(C)o2)c1 (stereo not shown) | -5.24% |
| CCOC(=O)c1c(C)[nH]c(C)c1S(=O)(=O)N(C)CC(=O)Nc1cc(C)ccc1OC | -24.7% |
| CC1(C)CC(=O)c2c(nc3ccccc3c2N)C1 | -28.8% |
| c1cnc2ccc(-c3ccc4ncccc4c3)cc2c1 | -5.61% |
| CC1CCCN(CC(O)COCC2COc3ccccc3O2)C1.Cl (stereo not shown) | -28.2% |
| COc1ccc(/C=C/C(=O)Nc2nc(N)n(-c3ccccc3)n2)cc1 | -53% |
| N#C/C(=C\c1ccccc1[N+](=O)[O-])C(=O)NC1CCCCC1 | -13.9% |
| CCOC(=O)c1cc2c(=O)n3ccccc3nc2n(Cc2ccccc2)c1=N | -74.6% |
| COc1ccc(NC(=O)CCN2CCCCCC2)cc1 | -12.3% |
| COCCn1c(=O)[nH]c2cc(C(=O)NCCN3CCN(c4cccc(Cl)c4)CC3)ccc2c1=O | 12.8% |
| CC(C)OCCCNc1ncnc2c1[nH]c1ccc(F)cc12 | -2.39% |

| SMILES | hERG current change (%, negative = inhibition) at 10uM |
| --- | --- |
| Cc1ccc2nc(SCC(=O)N3CCN(c4ccccc4)CC3)nc(=O)n2c1 | -47.5% |
| CN1CCN(C(=O)Nc2ccccc2)CC1.O=C(O)C(=O)O | 23.2% |
| Cc1cnc(C(=O)OCC(=O)NCCc2ccccc2)cn1 | -3.4% |
| O=C(Nc1c[nH]c(=O)[nH]c1=O)c1ccc([N+](=O)[O-])cc1 | 10% |
| COc1ccc(CCNC(=O)c2cc3c(=O)n4ccccc4nc3n(Cc3ccco3)c2=N)cc1OC | -76.6% |
| COc1ccc(CCNC(=O)c2ccc3c(=O)n(Cc4ccco4)c(=S)[nH]c3c2)cc1OC | 17.2% |
| CC(C)c1ccc(NC(=O)c2ccc(Br)o2)cc1 | 3.82% |
| COc1ccc(C2C(C#N)=C(N)Oc3n[nH]c(C)c32)cc1Cn1cc([N+](=O)[O-])cn1 (stereo not shown) | -14% |
| COc1ccc(C(=O)NC2CCCCCC2)cc1OC1CCN(C(C)=O)CC1 | -4.48% |
| O=C(O)CC1SC(N/N=C/c2ccc(Br)cc2)NC1=O (stereo not shown) | 6.6% |
| CCNC(=O)c1cc2c(=O)n3cccc(C)c3nc2n(Cc2ccc(C)cc2)c1=N | -88% |
| N#C/C(=C/c1ccc(F)cc1)S(=O)(=O)c1ccccc1 | 21.3% |
| Cl.O=C(c1ccco1)N1CCN(Cc2nnnn2CC2CCCO2)CC1 (stereo not shown) | -3.16% |
| CC1(c2nnc(Cc3ccccc3)o2)CC(c2ccc(Cl)cc2)=NO1 (stereo not shown) | -23.3% |
| CN(CCC#N)C(=O)COC(=O)c1ccc(Cl)c(S(=O)(=O)N(C)c2ccccc2)c1 | -58.2% |
| CCOC(=O)C1=C(N)OC2=C(C(=O)CC(C)(C)C2)C1c1ccc(C)s1 (stereo not shown) | -42.3% |
| CCn1c2ccccc2c2cc(CNCc3ccc(OC)cc3OC)ccc21.O=C(O)C(=O)O | -76.2% |
| COc1ccc(-c2oc3ncnc(N)c3c2-c2ccccc2)cc1 | 6.52% |
| COc1cc(OC)c(CN2CCN(c3ccc(F)cc3)CC2)cc1Br | -70.3% |
| CC1=NN(Cc2ccccc2)C(=O)C1 | -0.313% |
| OCCC#Cc1ccc(CN2CCN(Cc3ccsc3)C(CCO)C2)cc1 (stereo not shown) | -4.59% |
| O=C(NCc1ccccn1)[C@H]1C[C@@H]1[C@H](NP(=O)(c1ccccc1)c1ccccc1)c1ccccc1 | -9% |
